# Data taken from publication PMC7862700, “An all-to-all approach to the identification of sequence-specific readers for epigenetic DNA modifications on cytosine”.
# Tests used:
# Assay in all cases: DAPPL (digital affinity profiling via proximity ligation, sequencing); 10 mM Tris-HCl pH 7.5, 50 mM NaCl, 1 mM DTT, 4% glycerol, room temperature, 30 min; GST-TFs on glutathione beads, 16-mer random dsDNA library, 0.1% formaldehyde crosslink after washing; high values mean tight binding
# Conditions in all cases: protein: recombinant; tags: N-terminal GST; dsDNA, one strand shown
# FLI1 = molecular target: T1, FLI1 (Homo sapiens, UniProt Q01543 1-452)
# T1 sequence: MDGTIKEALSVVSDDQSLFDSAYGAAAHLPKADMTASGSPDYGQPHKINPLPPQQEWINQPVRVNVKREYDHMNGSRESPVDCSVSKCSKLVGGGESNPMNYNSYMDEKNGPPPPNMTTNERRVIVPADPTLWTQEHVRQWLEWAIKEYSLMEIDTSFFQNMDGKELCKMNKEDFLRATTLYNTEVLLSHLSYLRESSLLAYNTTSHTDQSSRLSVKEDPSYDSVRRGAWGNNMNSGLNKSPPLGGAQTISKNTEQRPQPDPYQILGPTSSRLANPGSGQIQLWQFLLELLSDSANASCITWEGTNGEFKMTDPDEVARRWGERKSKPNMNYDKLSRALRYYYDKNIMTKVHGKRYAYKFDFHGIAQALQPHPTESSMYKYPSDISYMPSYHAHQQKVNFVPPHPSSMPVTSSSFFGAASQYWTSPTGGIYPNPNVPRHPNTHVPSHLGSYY
# Summary of the method: (§1)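 The binding signal reported is, for every hexamer, its read frequency for a factor over its read frequency for the tag-only sample. Reads came from pools of yeast-expressed, GST-fused human transcription factors on glutathione beads, barcoded with DNA and mixed with that sample, which were incubated with 200 nmole of a random double-stranded 16-mer DNA library in Tris/NaCl/DTT/glycerol buffer at room temperature for 30 min. After washing, the pools were crosslinked with 0.1% formaldehyde, proximity-ligated with BsaI/T4 ligase for 1 h at 37 °C, PCR-amplified and sequenced on an Illumina NextSeq500.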
# ELK1 = molecular target: T2, ELK1 (Homo sapiens, UniProt P19419 1-428)
# T2 sequence: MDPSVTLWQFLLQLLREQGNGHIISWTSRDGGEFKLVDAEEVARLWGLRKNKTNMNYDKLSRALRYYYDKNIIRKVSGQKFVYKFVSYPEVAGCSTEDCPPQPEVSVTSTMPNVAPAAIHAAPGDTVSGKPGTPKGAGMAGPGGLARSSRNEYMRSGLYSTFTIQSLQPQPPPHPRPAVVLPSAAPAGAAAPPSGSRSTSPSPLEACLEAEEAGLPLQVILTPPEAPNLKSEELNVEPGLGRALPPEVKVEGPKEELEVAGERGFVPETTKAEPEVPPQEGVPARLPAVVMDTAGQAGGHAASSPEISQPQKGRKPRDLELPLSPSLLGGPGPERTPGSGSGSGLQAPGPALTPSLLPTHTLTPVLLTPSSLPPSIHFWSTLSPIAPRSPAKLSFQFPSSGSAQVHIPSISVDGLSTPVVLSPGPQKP
# Summary of the method: as §1
# GABPA = molecular target: T3, GABPA (Homo sapiens, UniProt Q06546 1-454)
# T3 sequence: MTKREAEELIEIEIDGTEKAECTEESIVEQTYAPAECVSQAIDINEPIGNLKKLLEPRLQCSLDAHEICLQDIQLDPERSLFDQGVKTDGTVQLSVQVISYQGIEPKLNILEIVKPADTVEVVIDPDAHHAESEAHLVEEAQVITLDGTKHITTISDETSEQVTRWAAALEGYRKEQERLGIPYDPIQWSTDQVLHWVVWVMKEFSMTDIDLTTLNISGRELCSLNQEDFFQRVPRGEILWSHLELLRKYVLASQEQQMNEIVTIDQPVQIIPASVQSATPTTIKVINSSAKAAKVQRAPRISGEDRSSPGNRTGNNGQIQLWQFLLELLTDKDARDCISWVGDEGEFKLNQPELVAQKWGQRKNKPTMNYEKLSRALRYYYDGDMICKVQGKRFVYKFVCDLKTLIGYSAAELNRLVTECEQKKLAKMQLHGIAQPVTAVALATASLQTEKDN
# Summary of the method: as §1
# ERG = molecular target: T4, ERG (Homo sapiens, UniProt P11308 1-479)
# T4 sequence: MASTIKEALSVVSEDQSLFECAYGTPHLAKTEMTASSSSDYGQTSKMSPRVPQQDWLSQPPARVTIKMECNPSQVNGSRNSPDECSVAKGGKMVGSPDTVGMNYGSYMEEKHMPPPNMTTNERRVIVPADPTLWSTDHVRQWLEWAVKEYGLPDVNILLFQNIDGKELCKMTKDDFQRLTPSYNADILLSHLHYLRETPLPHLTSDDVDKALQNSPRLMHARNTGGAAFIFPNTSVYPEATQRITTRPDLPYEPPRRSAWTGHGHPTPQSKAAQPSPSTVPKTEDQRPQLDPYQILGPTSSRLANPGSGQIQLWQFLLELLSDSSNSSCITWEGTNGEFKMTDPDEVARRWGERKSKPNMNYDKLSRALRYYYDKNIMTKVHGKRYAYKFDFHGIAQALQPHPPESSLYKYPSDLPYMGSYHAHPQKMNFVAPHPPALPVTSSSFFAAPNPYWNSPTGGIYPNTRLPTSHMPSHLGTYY
# Summary of the method: as §1
# ELF1 = ELF1 (Homo sapiens, UniProt P32519 1-619)
# Sequence of ELF1 (P32519 whole entry): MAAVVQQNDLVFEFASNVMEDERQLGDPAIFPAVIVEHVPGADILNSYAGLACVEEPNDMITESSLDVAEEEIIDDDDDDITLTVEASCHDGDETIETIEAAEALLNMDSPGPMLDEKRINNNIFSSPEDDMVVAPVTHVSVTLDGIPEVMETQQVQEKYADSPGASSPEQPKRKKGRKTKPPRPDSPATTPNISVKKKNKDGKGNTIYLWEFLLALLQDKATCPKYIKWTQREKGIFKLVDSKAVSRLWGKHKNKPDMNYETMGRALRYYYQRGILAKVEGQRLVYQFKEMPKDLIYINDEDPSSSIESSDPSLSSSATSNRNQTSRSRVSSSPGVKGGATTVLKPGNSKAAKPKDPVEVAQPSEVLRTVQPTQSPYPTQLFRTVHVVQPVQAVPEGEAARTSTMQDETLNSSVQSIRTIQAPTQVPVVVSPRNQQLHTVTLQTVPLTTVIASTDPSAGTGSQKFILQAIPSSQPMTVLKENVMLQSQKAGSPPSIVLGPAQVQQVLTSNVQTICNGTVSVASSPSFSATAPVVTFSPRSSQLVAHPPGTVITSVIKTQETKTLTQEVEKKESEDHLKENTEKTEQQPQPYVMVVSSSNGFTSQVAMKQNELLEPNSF
# Summary of the method: as §1
# EHF = molecular target: T5, EHF (Homo sapiens, UniProt Q9NZC4 1-300)
# T5 sequence: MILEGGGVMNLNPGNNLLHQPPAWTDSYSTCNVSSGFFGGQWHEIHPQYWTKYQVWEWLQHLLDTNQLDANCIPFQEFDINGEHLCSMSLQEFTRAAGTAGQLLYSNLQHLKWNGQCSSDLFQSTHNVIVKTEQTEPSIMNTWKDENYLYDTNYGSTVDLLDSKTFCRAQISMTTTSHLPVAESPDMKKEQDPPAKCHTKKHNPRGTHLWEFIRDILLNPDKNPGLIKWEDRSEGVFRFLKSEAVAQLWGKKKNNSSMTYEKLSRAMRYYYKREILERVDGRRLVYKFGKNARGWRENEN
# Summary of the method: as §1
# SPIB = SPIB (Homo sapiens, UniProt Q01892 1-262)
# Sequence of SPIB (Q01892 whole entry): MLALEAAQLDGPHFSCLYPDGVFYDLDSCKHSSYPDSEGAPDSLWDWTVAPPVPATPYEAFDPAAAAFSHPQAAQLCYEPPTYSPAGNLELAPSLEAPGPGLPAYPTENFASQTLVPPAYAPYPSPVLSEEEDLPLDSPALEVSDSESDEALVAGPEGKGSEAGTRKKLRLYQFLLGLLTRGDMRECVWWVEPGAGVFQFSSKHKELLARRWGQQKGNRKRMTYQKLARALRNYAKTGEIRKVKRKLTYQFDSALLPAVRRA
# Summary of the method: as §1
# FEV = molecular target: T6, FEV (Homo sapiens, UniProt Q99581 1-238)
# T6 sequence: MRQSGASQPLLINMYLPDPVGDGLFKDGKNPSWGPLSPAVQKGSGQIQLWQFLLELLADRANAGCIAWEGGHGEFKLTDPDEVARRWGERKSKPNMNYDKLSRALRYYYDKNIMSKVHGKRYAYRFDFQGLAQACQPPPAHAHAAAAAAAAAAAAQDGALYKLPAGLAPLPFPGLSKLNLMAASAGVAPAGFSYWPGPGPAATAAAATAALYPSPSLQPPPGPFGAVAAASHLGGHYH
# Summary of the method: as §1
# ETV5 = ETV5 (Homo sapiens, UniProt P41161 1-510)
# Sequence of ETV5 (P41161 whole entry): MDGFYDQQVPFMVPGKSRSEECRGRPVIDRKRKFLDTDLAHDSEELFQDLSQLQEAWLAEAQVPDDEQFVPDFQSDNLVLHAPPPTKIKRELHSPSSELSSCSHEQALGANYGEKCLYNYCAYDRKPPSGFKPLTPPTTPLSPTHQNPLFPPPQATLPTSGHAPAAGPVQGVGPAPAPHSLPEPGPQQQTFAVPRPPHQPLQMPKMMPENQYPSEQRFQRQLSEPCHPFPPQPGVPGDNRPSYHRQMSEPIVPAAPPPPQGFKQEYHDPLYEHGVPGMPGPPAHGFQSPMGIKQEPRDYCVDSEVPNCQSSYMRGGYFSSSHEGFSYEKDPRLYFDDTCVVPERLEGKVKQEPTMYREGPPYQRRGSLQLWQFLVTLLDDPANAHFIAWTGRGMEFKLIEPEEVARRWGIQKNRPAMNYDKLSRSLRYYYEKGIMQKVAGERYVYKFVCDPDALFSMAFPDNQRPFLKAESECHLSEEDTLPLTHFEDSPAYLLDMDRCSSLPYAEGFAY
# Summary of the method: as §1
# SPIC = molecular target: T7, SPIC (Homo sapiens, UniProt Q8N5J4 1-248)
# T7 sequence: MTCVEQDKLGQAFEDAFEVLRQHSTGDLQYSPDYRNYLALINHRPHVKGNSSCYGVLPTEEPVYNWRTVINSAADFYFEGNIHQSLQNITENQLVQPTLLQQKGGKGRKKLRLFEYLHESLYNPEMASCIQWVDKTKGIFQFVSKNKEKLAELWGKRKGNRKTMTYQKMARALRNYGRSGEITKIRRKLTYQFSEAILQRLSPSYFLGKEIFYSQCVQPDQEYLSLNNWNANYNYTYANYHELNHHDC
# Summary of the method: as §1
# ELF4 = ELF4 (Homo sapiens, UniProt Q99607 1-663)
# Sequence of ELF4 (Q99607 whole entry): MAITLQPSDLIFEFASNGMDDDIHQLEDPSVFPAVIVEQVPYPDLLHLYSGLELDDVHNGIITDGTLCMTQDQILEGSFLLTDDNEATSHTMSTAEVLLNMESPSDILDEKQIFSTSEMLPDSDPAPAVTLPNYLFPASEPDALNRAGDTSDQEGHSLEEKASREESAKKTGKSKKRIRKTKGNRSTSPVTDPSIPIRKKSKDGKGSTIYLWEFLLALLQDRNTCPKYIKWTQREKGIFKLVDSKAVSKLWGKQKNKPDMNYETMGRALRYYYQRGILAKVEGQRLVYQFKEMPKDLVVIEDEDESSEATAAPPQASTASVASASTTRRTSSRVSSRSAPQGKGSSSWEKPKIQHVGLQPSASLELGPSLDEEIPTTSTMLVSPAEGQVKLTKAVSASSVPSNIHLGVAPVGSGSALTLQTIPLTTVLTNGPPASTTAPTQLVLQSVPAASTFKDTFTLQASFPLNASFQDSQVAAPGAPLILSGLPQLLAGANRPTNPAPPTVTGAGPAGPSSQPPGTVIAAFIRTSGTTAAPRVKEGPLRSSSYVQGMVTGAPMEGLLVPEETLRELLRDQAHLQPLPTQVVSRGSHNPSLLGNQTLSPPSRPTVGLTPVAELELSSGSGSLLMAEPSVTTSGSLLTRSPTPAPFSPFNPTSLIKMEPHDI
# Summary of the method: as §1
# ELK4 = molecular target: T8, ELK4 (Homo sapiens, UniProt P28324-2 1-405)
# T8 sequence: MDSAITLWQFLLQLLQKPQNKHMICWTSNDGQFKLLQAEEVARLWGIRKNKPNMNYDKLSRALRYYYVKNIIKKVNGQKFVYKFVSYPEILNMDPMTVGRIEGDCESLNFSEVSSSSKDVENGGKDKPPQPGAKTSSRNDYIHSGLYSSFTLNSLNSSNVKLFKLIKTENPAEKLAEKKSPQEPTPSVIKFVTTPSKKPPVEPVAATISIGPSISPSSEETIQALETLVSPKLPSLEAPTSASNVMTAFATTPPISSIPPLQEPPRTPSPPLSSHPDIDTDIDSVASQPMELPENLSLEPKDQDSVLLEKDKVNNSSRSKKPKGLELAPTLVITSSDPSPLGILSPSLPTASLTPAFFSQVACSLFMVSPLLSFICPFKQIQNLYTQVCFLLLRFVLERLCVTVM
# Summary of the method: as §1
# ETV2 = molecular target: T9, ETV2 (Homo sapiens, UniProt O00321 1-342)
# T9 sequence: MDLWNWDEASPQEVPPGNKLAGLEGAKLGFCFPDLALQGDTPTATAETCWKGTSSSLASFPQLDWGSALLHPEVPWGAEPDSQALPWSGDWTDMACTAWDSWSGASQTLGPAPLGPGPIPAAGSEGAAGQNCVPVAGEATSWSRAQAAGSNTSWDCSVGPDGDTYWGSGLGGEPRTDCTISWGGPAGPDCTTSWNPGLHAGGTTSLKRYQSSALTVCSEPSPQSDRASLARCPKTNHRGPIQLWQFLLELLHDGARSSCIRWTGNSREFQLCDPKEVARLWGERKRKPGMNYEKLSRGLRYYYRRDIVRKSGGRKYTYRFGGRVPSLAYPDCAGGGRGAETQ
# Summary of the method: as §1
# ELF3 = molecular target: T10, ELF3 (Homo sapiens, UniProt P78545 1-371)
# T10 sequence: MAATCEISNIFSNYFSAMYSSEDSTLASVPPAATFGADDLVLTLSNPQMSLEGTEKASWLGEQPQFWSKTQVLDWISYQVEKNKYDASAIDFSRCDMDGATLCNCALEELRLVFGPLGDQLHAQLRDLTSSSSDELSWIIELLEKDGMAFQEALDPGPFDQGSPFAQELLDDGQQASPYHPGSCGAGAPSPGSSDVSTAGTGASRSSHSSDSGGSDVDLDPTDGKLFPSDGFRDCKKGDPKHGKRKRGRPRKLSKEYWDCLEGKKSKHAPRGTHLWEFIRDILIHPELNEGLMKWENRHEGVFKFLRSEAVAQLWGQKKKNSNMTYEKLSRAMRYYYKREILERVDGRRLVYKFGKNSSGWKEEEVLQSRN
# Summary of the method: as §1
# CRX = CRX (Homo sapiens, UniProt O43186 1-299)
# Sequence of CRX (O43186 whole entry): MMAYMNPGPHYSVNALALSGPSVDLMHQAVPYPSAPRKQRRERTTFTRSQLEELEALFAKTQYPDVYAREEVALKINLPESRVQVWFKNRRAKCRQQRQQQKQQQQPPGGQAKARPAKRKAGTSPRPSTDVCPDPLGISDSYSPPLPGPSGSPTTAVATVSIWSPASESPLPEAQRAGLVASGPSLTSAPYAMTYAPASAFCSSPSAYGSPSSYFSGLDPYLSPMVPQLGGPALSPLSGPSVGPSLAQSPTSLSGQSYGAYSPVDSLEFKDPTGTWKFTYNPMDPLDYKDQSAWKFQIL
# Summary of the method: as §1
# ETV1 = ETV1 (Homo sapiens, UniProt P50549 1-477)
# Sequence of ETV1 (P50549 whole entry): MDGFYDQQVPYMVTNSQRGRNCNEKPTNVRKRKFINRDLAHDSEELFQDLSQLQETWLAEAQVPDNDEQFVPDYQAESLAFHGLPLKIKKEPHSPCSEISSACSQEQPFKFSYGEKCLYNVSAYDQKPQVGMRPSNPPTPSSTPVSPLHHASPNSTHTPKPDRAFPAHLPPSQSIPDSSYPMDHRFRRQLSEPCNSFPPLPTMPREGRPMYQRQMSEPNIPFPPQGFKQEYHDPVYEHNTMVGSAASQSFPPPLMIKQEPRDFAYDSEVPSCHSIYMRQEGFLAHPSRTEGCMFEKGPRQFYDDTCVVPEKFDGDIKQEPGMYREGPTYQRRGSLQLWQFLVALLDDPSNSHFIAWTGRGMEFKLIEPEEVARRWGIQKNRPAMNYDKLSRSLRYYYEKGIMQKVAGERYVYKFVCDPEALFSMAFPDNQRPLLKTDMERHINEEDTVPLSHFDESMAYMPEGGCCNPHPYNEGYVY
# Summary of the method: as §1
# SPI1 = SPI1 (Homo sapiens, UniProt P17947 1-270)
# Summary of the method: as §1
# ELK3 = molecular target: T11, ELK3 (Homo sapiens, UniProt P41970 1-407)
# T11 sequence: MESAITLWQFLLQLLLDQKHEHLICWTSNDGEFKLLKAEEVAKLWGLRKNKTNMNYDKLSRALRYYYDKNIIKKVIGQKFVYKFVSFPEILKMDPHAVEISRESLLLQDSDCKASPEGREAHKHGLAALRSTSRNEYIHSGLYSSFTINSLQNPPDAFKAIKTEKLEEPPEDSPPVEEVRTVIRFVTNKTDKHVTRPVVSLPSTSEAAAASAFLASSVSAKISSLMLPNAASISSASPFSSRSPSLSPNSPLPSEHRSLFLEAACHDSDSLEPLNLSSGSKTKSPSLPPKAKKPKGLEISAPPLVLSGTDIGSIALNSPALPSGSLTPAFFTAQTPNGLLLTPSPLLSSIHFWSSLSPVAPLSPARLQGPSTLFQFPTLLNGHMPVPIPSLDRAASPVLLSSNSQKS
# Summary of the method: as §1
Sequence,binding signal (FLI1),binding signal (ELK1),binding signal (GABPA),binding signal (ERG),binding signal (ELF1),binding signal (EHF),binding signal (SPIB),binding signal (FEV),binding signal (ETV5),binding signal (SPIC),binding signal (ELF4),binding signal (ELK4),binding signal (ETV2),binding signal (ELF3),binding signal (CRX),binding signal (ETV1),binding signal (SPI1),binding signal (ELK3)
GGTGTT,"1.07 fold enrichment (6-mer frequency, TF over GST control)","1.13 fold enrichment (6-mer frequency, TF over GST control)","1.11 fold enrichment (6-mer frequency, TF over GST control)","1.08 fold enrichment (6-mer frequency, TF over GST control)","1.09 fold enrichment (6-mer frequency, TF over GST control)","1.04 fold enrichment (6-mer frequency, TF over GST control)","1.02 fold enrichment (6-mer frequency, TF over GST control)","1 fold enrichment (6-mer frequency, TF over GST control)","1.09 fold enrichment (6-mer frequency, TF over GST control)","1.09 fold enrichment (6-mer frequency, TF over GST control)","1.09 fold enrichment (6-mer frequency, TF over GST control)","1.13 fold enrichment (6-mer frequency, TF over GST control)","1.13 fold enrichment (6-mer frequency, TF over GST control)","1.03 fold enrichment (6-mer frequency, TF over GST control)","1.01 fold enrichment (6-mer frequency, TF over GST control)","1.04 fold enrichment (6-mer frequency, TF over GST control)",,
TTGGCC,"1.22 fold enrichment (6-mer frequency, TF over GST control)","1.24 fold enrichment (6-mer frequency, TF over GST control)","1.23 fold enrichment (6-mer frequency, TF over GST control)","1 fold enrichment (6-mer frequency, TF over GST control)","1.1 fold enrichment (6-mer frequency, TF over GST control)","1.17 fold enrichment (6-mer frequency, TF over GST control)","1.16 fold enrichment (6-mer frequency, TF over GST control)","1.14 fold enrichment (6-mer frequency, TF over GST control)","1.12 fold enrichment (6-mer frequency, TF over GST control)","1.06 fold enrichment (6-mer frequency, TF over GST control)","1.18 fold enrichment (6-mer frequency, TF over GST control)","1.08 fold enrichment (6-mer frequency, TF over GST control)","1.08 fold enrichment (6-mer frequency, TF over GST control)","1.12 fold enrichment (6-mer frequency, TF over GST control)",,"1.02 fold enrichment (6-mer frequency, TF over GST control)","1.08 fold enrichment (6-mer frequency, TF over GST control)","1.12 fold enrichment (6-mer frequency, TF over GST control)"
